Measured values published in the supplement of paper PMC8047044.
Where a name gives a salt, the structure may show the parent alone.

What was measured:
[1] = system: Neuro-2a; assay: neurite formation score, plate-normalized to DMSO control mean 5.04 (score (0-8 scale)); higher = more or longer neurites; conditions: 1 µM
Procedure: (§1)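 Neuro-2a mouse neuroblastoma cells in PLL-coated 96-well plates were pre-treated for 1 h in DMEM(+) with each kinase inhibitor at 1 µM, then switched to serum-free DMEM(-) with inhibitor to induce neurite outgrowth and fixed about 2-3 h later. Three blinded observers scored neurite formation from 0 (no neurites) to 8 (long neurites on almost all cells).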

[2] = system: Neuro-2a; assay: as above; conditions: 0.1 µM
Procedure: as §1, with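 “at 0.1” for “at 1”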

## CC(C)(C)c1ccc(S(=O)(=O)/C=C/C#N)cc1
[1]
  neurite formation score: 4.21

## CC(C)N(CCC(=O)c1ccc2ccccc2c1)Cc1ccccc1
[1]
  neurite formation score: 5.02
[2]
  neurite formation score: 4.92

## CCOc1cc(N2CCC(O)CC2)ccc1Nc1ncc2c(n1)N(C)c1ccccc1C(=O)N2C
[1]
  neurite formation score: 4.69

## COc1ccc(-c2nc(N3CCOCC3)c3sc(CN(C)c4ncc(C(=O)NO)cn4)cc3n2)cn1
[1]
  neurite formation score: 4.36
[2]
  neurite formation score: 3.58

## CCCS(=O)(=O)Nc1ccc(F)c(C(=O)c2c[nH]c3ncc(Cl)cc23)c1F
[1]
  neurite formation score: 2.91
[2]
  neurite formation score: 4.38

## NC(=O)c1ccc2nc(-c3ccc(Oc4ccc(Cl)cc4)cc3)[nH]c2c1
[1]
  neurite formation score: 4.63
[2]
  neurite formation score: 5.25

## Cc1ccccc1CN1C2=NCCN2C(=O)C2=C1CCN(Cc1ccccc1)C2
[1]
  neurite formation score: 4.63
[2]
  neurite formation score: 4.25

## CC(C)(CCCCCC(O)CCCCCC(C)(C)C(=O)O)C(=O)O
[1]
  neurite formation score: 0.138

## O=C(NC1CCNCC1)c1n[nH]cc1NC(=O)c1c(Cl)cccc1Cl
[1]
  neurite formation score: 5.57
[2]
  neurite formation score: 5.88

## CC[C@H](CO)Nc1nc(NCc2ccccc2)c2ncn(C(C)C)c2n1 [Roscovitine (Seliciclib,CYC202)]
[1]
  neurite formation score: 4.57
[2]
  neurite formation score: 4.38

## Cc1ccc(-c2csc3ncnc(SCCC(=O)O)c23)cc1
[1]
  neurite formation score: 4.02

## Cn1cnc(-c2cc3nccc(Oc4ccc(NC(=S)NC(=O)Cc5ccccc5)cc4F)c3s2)c1
[1]
  neurite formation score: 3.69

## CCc1cncnc1N1CCN(Cc2nc3ccc(C(F)(F)F)cc3[nH]2)CC1
[1]
  neurite formation score: 4.54

## CCn1c(N)c(C(=O)NC)c(=O)c2ccc(C#CC(C)(O)COC)nc21 (centres undefined)
[1]
  neurite formation score: 4.54
[2]
  neurite formation score: 4.42

## CC(C)c1cc(CNc2nc(Nc3cc(C4CC4)[nH]n3)cc(N3CCN(C)CC3)n2)on1
[1]
  neurite formation score: 0.692
[2]
  neurite formation score: 4.92

## NC(=O)Nc1sc(-c2ccc(F)cc2)cc1C(N)=O
[1]
  neurite formation score: 4.36

## Cc1ccccc1-n1c(Cn2nc(-c3cccc(O)c3)c3c(N)ncnc32)nc2cccc(C)c2c1=O
[1]
  neurite formation score: 4.88
[2]
  neurite formation score: 4.75

## CCS(=O)(=O)N1CCN(c2ccc(Nc3ncc(C(N)=O)c(NC4CC4)n3)cc2)CC1
[1]
  neurite formation score: 4.54
[2]
  neurite formation score: 5.08

## CCOc1cc2ncc(C#N)c(Nc3ccc(F)c(Cl)c3)c2cc1NC(=O)/C=C/CN(C)C [Pelitinib (EKB-569)]
[1]
  neurite formation score: 3.91

## Cc1cc(C(=O)NOCCO)c(Nc2ccc(I)cc2F)n(C)c1=O
[1]
  neurite formation score: 3.96
[2]
  neurite formation score: 3.92

## CN1CC[C@H](c2c(O)cc(O)c3c(=O)cc(-c4ccccc4Cl)oc23)[C@H](O)C1 [Flavopiridol hydrochloride]
[1]
  neurite formation score: 4.47
[2]
  neurite formation score: 3.76

## C=CC(=O)Nc1cc(Nc2nccc(-c3cn(C)c4ccccc34)n2)c(OC)cc1N(C)CCN(C)C
[1]
  neurite formation score: 5.14

## C=CC(=O)N1CCC(Oc2cc3c(Nc4ccc(Cl)c(Cl)c4F)ncnc3cc2OC)CC1 [Poziotinib]
[1]
  neurite formation score: 4.14
[2]
  neurite formation score: 3.76

## N#Cc1ccc2[nH]c(O)c(-c3ccc(CN4CCOCC4)cn3)c2c1
[1]
  neurite formation score: 4.54
[2]
  neurite formation score: 4.08

## CN(C)CCCn1cc(C2=C(c3c[nH]c4ccccc34)C(=O)NC2=O)c2ccccc21
[1]
  neurite formation score: 5.24
[2]
  neurite formation score: 5.54

## COc1cc(Nc2ncc(F)c(Nc3ccc4c(n3)NC(=O)C(C)(C)O4)n2)cc(OC)c1OC
[1]
  neurite formation score: 5.63
[2]
  neurite formation score: 4.58

## C=CC(=O)Nc1ccc2ncnc(Nc3cccc(Br)c3)c2c1
[1]
  neurite formation score: 4.24
[2]
  neurite formation score: 3.71

## Oc1ccc2ccccc2c1SSc1c(O)ccc2ccccc12
[1]
  neurite formation score: 3.88
[2]
  neurite formation score: 5.42

## Cn1cc(-c2ccc3c(c2)CCN3C(=O)Cc2cccc(C(F)(F)F)c2)c2c(N)ncnc21
[1]
  neurite formation score: 4.36
[2]
  neurite formation score: 5.25

## CC(=O)Nc1cccc(-n2c(=O)n(C3CC3)c(=O)c3c(Nc4ccc(I)cc4F)n(C)c(=O)c(C)c32)c1
[1]
  neurite formation score: 3.57
[2]
  neurite formation score: 4.38

## COc1cc(-c2cc(-c3ccc(N4CCNCC4)cc3)cnc2C)cc(OC)c1OC
[1]
  neurite formation score: 4.47
[2]
  neurite formation score: 5.09

## CC(C)Oc1ccc(-c2cnc3c(-c4ccnc5ccccc45)cnn3c2)cc1
[1]
  neurite formation score: 4.88
[2]
  neurite formation score: 4.08

## Cn1cnc2c(F)c(Nc3ccc(Br)cc3F)c(C(=O)NOCCO)cc21
[1]
  neurite formation score: 3.24
[2]
  neurite formation score: 5.38

## O=C(Nc1cc(C(F)(F)F)cc(C(F)(F)F)c1)c1cc(Cl)ccc1O
[1]
  neurite formation score: 2.8
[2]
  neurite formation score: 4.76
